Screens (PubChem BioAssay)
Sampled rows, rich in hits. Any-hit rate of the full collection: about 4.6%.
D1 antagonist: Antagonist of Human D 1 Dopamine Receptor: qHTS | D(1A) dopamine receptor (Homo sapiens), P21728 | HEK293 TREx D1 cells, calcium flux, dopamine EC80; stronger effect = lower value | activity change, negative = inhibition, % at 10 µM | 360,000 tested, 3.2% active | AID 504652, 2011; in the data active = activity change below about -30%; also: % is scaled to controls: 0 for no effect and ±100 for the full control effect
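Allosteric or orthosteric antagonism assessed as attenuation of the calcium response to EC80 dopamine, added 180 s after compound, in induced HEK293 Trex D1 cells loaded with no-wash calcium dye.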
TRHR agonist: qHTS for Small Molecule Agonists and Allosteric Enhancers of Human TRH Receptor: Primary Screen for Agonists. Thyrotropin-releasing hormone receptor (Homo sapiens), P34981. TRHR cells, calcium flux fluo-8, FDSS agonist mode. activation, % at 2 µM. 360,000 tested, 0.18% active; also: 0% is about no effect
Target sequence (P34981 whole entry, looked up): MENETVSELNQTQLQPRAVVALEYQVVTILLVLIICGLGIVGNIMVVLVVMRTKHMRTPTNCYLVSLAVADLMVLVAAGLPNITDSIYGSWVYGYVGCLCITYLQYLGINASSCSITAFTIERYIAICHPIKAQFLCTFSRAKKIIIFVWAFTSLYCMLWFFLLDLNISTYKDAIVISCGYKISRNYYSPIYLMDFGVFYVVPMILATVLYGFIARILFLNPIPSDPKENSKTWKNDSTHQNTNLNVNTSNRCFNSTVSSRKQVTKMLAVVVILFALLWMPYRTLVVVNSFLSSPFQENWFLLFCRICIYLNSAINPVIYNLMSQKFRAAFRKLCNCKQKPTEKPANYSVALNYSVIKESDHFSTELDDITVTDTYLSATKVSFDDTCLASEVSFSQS
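Read-out: compound-evoked intracellular calcium rise in TRHR cells, fluo-8 dye, kinetic FDSS fluorescence at 1 s/cycle following a 10-cycle baseline. Cells cultured overnight before dye loading (30 min–1.5 h, RT).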
TRHR enhancer: qHTS for Small Molecule Agonists and Allosteric Enhancers of Human TRH Receptor: Primary Screen for Enhancers | Thyrotropin-releasing hormone receptor (Homo sapiens), P34981 | enhancement, % at 2 µM | 360,000 tested, 0.66% active | TRHR cells, fluo-8 calcium fluorescence, EC20 TRH enhancement; in the data active = enhancement above about 30%; also: 0% is about no effect
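TRHR-expressing cells loaded with fluo-8 calcium dye were read kinetically (ex 480/em 530) during compound addition, then stimulated with an EC20 of TRH (10 nM final). Enhancement of the Gq-mediated intracellular calcium response was scored.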
D1 agonist: Allosteric Agonists of the Human D1 Dopamine Receptor: qHTS; D(1A) dopamine receptor (Homo sapiens), P21728; HEK293 T-REx D1 cells, calcium flux, agonist mode; activation, % at 2 µM; 360,000 tested, 1% active; AID 504660, 2011; also: 0% is about no effect
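Inducible HEK293 T-REx D1 cells, force-coupled to calcium signalling, were plated at 4000 cells/well with tetracycline and held overnight at 30 C. After no-wash calcium dye loading, compound-evoked calcium rise over 180 s flagged agonists.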
D1 potentiator: Potentiators of Human D1 Dopamine Receptor: qHTS; D(1A) dopamine receptor (Homo sapiens), P21728; potentiation, % at 10 µM; HEK293 TREx D1 cells, calcium flux, dopamine EC20 potentiation; AID 504651, 2011; 360,000 tested, 0.036% active; in the data active = potentiation above about 30%; also: 0% is about no effect
The depositor's hits bear a star; . = not tested or not shown; ! = not active in a repeat. Rule as the data show it, unless noted: active = activation above about 30%; inactive = the rest.

SMILES | D1 antagonist | TRHR agonist | TRHR enhancer | D1 agonist | D1 potentiator
COc1ccc(NC(=O)CCCn2nc(C)c3sc4ccccc4c3c2=O)cc1 | -7.9 | 0.2 | -0.3 | 0.6 | -2.5
COC(=O)c1ccc(NC(=O)Nc2ccc([N+](=O)[O-])cc2)cc1 | -43.2* | 1.7 | -1.1 | 35.6* | -7.0
CCOC(=O)N1CCN(C(=O)Cc2c(C(=O)O)n(C)c3ccccc23)CC1 | 3.3 | 0.8 | 3.6 | 1.3 | -0.5
COc1ccc(CNCc2cccc(Oc3ccccc3)c2)cc1 | 12.3 | -0.4 | 3.2 | 87.9* | -3.1
CN(c1ccccc1)c1ncnc2c1cnn2C | 3.9 | -0.2 | 5.6 | -1.8 | -0.2
Cc1ccccc1Nc1nc(N)c(C(=O)c2ccccc2Cl)s1 | -48.2* | -0.3 | 3.8 | 95.5* | -3.0
COC(=O)c1sc(NC(=O)C2CCCO2)c(C(=O)OC)c1C (stereo not given) | -4.9 | -0.6 | 32.1* | -0.2 | -2.5
Cc1cccn2c3c(c(=O)nc12)C(c1ccc(F)cc1)CC(=O)N3 (stereo not given) | -6.5 | 0.2 | 0.9 | 4.7 | -0.3
Cc1ccc(S(=O)(=O)N2c3ccccc3OCC2C(C)(C)C)cc1 (stereo not given) | -0.1 | -0.1 | -5.8 | 0.8 | -6.0
CCCN(CCC)CCCNC(=O)c1cc2cc3ccc(Cl)cc3nc2o1 | -13.7 | 0.7 | 39.9* | 1.7 | -5.8
CC(C)COc1ccc(C(=O)CCN2CCCCC2)cc1 | -22.7 | 7.2 | -9.1 | 18.8 | -4.5
C=CCOC(=O)C1=C(C)NC(SCC(=O)Nc2nccs2)=C(C#N)C1c1ccc(Cl)cc1 (stereo not given) | -69.6* | -0.3 | 2.1 | 0.5 | -13.7
CCOC(=O)c1cccc(NC(=O)NC(C)c2c(-n3cccc3)sc3c2CCN(C)C3)c1 (stereo not given) | 0.6 | -0.7 | 3.2 | 36.3* | -3.1
Cc1ccc(S(=O)(=O)N2[C@@H](c3ccccc3F)C(C(=O)O)=CC[C@H]2c2ccc(Cl)c(Cl)c2)cc1 | -24.0 | -0.3 | 0.8 | 58.4* | -11.3
CN(Cc1ccc(F)cc1)S(=O)(=O)c1nnc(NC(=O)c2ccccc2Cl)s1 | -7.3 | 0.6 | 4.3 | 11.6 | -2.4
O=C(N/N=C\c1c(O)ccc2ccccc12)c1cncc(Br)c1 | -21.5 | 105.4* | 37.8* | 314.5* | 4.9
CN(C)S(=O)(=O)c1cccc(C(=O)Nc2cc(Cl)ccc2O)c1 | -10.1 | 0.3 | -2.6 | 9.8 | -1.5
COc1cc(NC(=O)COCc2cc(-c3ccc4c(c3)OCO4)on2)cc(OC)c1 | -1.0 | 1.4 | -3.7 | 12.9 | -1.1
O=C(NC1CCN(Cc2ccc(Cl)cc2)CC1)c1cn(-c2ccccc2)nc1-c1cccnc1 | -49.5* | 1.1 | 7.0 | 1.6 | .
COc1ccccc1NC(=O)COC(=O)Cc1cccs1 | -18.2 | -0.7 | 0.1 | 0.6 | -4.0
Cc1csc2nc(COC(=O)c3cccc(NC(=O)COc4ccccc4Cl)c3)cc(=O)n12 | -1.7 | 0.1 | 4.2 | -0.3 | -0.9
Cc1cc(NS(=O)(=O)c2ccc(Nc3nc(-c4ccc(C)c(C)c4)cs3)cc2)no1 | -11.5 | -0.7 | 2.0 | 68.0* | -10.6
COc1cccc(Cn2ncc3c4sc(B(O)O)cc4n(C)c3c2=O)c1 | 19.6 | 0.2 | 26.7 | 13.7 | -2.6
COc1cc(NC(=O)CCc2c(C)nc3cc(-c4ccccc4)nn3c2C)cc(OC)c1OC | -0.2 | 0.3 | 5.4 | -0.8 | -5.0
Oc1ccccc1CNCC12CC3CC(CC(C3)C1)C2 | 0.7 | -1.9 | -1.5 | 53.2* | -7.3
SMILES | D1 antagonist | TRHR agonist | TRHR enhancer | D1 agonist | D1 potentiator
COc1ccc(N2Cc3cccc(C(=O)Nc4ccc(C(C)C)cc4)c3C2=O)cc1 | -4.7 | 1.1 | -4.8 | 0.3 | 1.1
COc1ccc([N+](=O)[O-])cc1NC(=O)CCS(=O)(=O)c1ccc(Br)cc1 | -32.7* | -0.5 | -0.7 | 2.7 | -8.2
Cc1nnc(SCCn2c(N3CCC(C)CC3)nc3c2c(=O)[nH]c(=O)n3C)s1 | -60.0* | -0.5 | 9.8 | 1.3 | -9.2
NC(=O)C1CCN(C(=O)COc2ccc(Nc3ccccc3)cc2)CC1 | -10.9 | 0.0 | 10.8 | 5.2 | -5.9
CCOc1ccc(CNC(=O)Cn2nc(C)c3c(C)n(-c4ccc(C)cc4)nc3c2=O)cc1 | -50.3*! | -0.7 | -16.6 | 1.2 | -2.4
O=C(NCCN1CCN(c2ccccc2F)CC1)C1COc2ccccc2C1 (stereo not given) | -57.1* | 0.1 | 6.0 | -1.6 | -4.6
COc1ccnc(Oc2ccccc2)c1C#N | 4.8 | -1.2 | -5.7 | 0.7 | -2.9
O=C(Nc1csc([N+](=O)[O-])c1)Nc1ccccc1Cl | -31.3* | 0.1 | -3.8 | 12.9 | -8.9
CCCN(Cc1cccs1)C(=O)Nc1cc(C)ccc1OC | 2.1 | -0.6 | 10.3 | -0.5 | 0.8
c1ccc(CCNCCCOc2cccc3ccccc23)cc1 | 15.0 | 2.1 | 6.9 | 50.3* | -4.7
CCn1c(SCC(=O)N(C)CC(=O)Nc2ccc(OC)cc2)nnc1-c1ccco1 | -24.4 | -0.6 | 37.6* | 1.3 | 0.7
COc1cc2cc(CNc3ccccc3)c(=O)n(CC(=O)Nc3cc(C)cc(C)c3)c2cc1OC | 14.7 | 34.2* | 0.3 | 16.3 | -1.2
COc1cccc(-c2csc(N3CCN(CC(=O)Nc4ccc5c(c4)OCO5)CC3)n2)c1 | -2.4 | -1.1 | -3.1 | -0.2 | -9.2
O=C(Cc1ccc(F)cc1)NCCc1csc(-c2cccc(F)c2)n1 | 12.8 | -0.4 | 4.6 | -0.2 | 2.4
O=C(CSc1oc(-c2ccccc2)nc1S(=O)(=O)c1ccc(Br)cc1)c1ccccc1 | -9.6 | 0.7 | 0.8 | 4.0 | -0.9
COc1ccccc1C(CNC(=O)c1ccc(C)c(S(=O)(=O)N2CCCCC2)c1)N1CCCC1 (stereo not given) | -44.9* | -0.4 | 4.6 | 1.5 | -9.8
Cc1cccc(NC(=O)CCCCCN2C(=O)c3ccccc3C2=O)n1 | -10.5 | -1.3 | -2.2 | 5.0 | -2.9
CCCOc1ccc(/C=N/NC(=O)c2ccc3c(c2)OCO3)c(OCCC)c1 | -41.5* | 0.1 | -7.0 | 4.9 | .
Cc1c(C(=O)Nc2ccccc2F)cnn1-c1ccccc1 | -1.0 | -2.3 | -4.9 | 8.0 | -1.4
CCCCC(=O)N1C/C=C\C(c2ccc(OC)cc2)N(Cc2ccc(F)cc2)C(=O)[C@H]1Cc1ccccc1 (stereo not given in full) | 14.0 | 0.5 | -3.4 | 10.6 | -5.0
